This passage reports outcome results from PubChem BioAssay AID743314 (Broad Institute, 2014).

Molecules are shown by their SMILES. Potency and affinity values are given separately. Inconclusive results are not listed. Entries that show only a call come without a potency. Active and inactive are the calls of the source.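 The calls were made as follows: active = fitted half-maximal concentration no higher than twice the top tested dose, in every repeat run; inconclusive = repeat runs disagree, poor fit, or flat partial inhibition; inactive = the rest.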

In the assay the target is Endoplasmic reticulum aminopeptidase 1 (Homo sapiens) (UniProt Q9NZ08). Kind of assay: inhibition of human ERAP1 enzyme activity – biochemical, cherry-pick, set 2, plate reader, dose response (AID 743314). Particulars: Recombinant ERAP1, Leu-AMC fluorescence, 60 min; series mostly up to 11 µM.
Endoplasmic reticulum aminopeptidase 1 (Homo sapiens), sequence (Q9NZ08 whole entry, looked up): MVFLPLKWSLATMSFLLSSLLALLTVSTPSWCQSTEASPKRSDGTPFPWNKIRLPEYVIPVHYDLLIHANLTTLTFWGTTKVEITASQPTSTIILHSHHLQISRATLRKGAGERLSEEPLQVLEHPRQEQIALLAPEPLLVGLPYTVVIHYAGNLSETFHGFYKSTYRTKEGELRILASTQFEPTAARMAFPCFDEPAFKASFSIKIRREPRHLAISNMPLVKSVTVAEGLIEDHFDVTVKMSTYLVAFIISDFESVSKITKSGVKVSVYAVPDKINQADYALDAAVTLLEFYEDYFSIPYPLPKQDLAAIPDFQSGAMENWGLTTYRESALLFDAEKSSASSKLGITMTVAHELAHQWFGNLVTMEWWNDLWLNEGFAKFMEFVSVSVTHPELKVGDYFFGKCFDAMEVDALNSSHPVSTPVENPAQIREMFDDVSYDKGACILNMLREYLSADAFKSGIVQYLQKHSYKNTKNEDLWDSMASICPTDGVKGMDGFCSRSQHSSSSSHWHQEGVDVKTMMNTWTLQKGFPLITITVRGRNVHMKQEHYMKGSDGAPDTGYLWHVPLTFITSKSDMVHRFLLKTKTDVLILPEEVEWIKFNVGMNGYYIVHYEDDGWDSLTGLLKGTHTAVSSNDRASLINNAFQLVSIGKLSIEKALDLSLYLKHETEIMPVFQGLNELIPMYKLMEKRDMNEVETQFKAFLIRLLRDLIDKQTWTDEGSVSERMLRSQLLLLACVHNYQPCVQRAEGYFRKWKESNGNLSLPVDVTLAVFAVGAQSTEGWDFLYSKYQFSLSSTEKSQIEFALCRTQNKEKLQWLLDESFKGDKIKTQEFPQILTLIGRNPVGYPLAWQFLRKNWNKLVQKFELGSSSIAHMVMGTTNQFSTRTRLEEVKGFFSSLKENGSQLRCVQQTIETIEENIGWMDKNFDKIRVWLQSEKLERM
With `O=S(=O)(Nc1cccc(-c2cn3c(n2)SCC3)c1)c1ccccc1F`, the outcome was inactive.

Take `COc1ccccc1CN1CC[C@@H]2[C@H](CO)Nc3ccc(-c4cccc(C(=O)N(C)C)c4)cc3[C@@H]21`: the outcome was inactive.

Consider `C[C@H]1CN([C@@H](C)CO)C(=O)c2cc(-c3ccc(F)cc3)cnc2O[C@H]1CN(C)CC1CCCCC1`, for which the result was inactive.
